The record followed here is PubChem BioAssay.

Test [1] concerns PRMT1 (protein arginine N-methyltransferase 1). Nature of the test: PRMT1 binders on small-molecule microarrays, primary screen, biochemical, small-molecule microarray, 635 nm fluorescence (AID 1088).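 Also: binding of Prmt1 protein to compounds spotted on small-molecule microarray slides.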 Particulars: small-molecule microarray binding, higher = more signal.
A short description of test [2]: yeast growth modulation, basal conditions, primary screen, YJM789 clinical isolate, OD600, 24 h (AID 1089).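 Also: growth of clinical yeast isolate S. cerevisiae YJM 789 seeded 1000 cells per well; test concentration not given here.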 Particulars: S. cerevisiae YJM789 growth, higher = more signal, called active from +8 up or from −8 down.
Test [3] in a line: fission yeast growth modulation, primary screen, strain 972, OD600, 24 h, no modulator (AID 1090).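 Also: basal condition with compound alone and no growth modifier present; test concentration not given here.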 The note with it: S. pombe 972 growth, higher = more signal, called active from +8 up or from −8 down.
Test [4] is described as follows: S. cerevisiae growth modulation with rapamycin, primary screen, strain BY4716, OD600, 96 h (AID 1091). Also: test concentration not given here. Particulars: higher = more signal, called active from +8 up or from −8 down.
The target in test [5] is Torsin-1A-interacting protein 2 (Homo sapiens) (UniProt Q8NFQ8). Kind of test: LULL1 binders on small-molecule microarray, primary screen, cell lysate, human LULL1 lysate, 635/667 nm fluorescence (AID 1092).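 Also: probe is lysate of COS7 cells overexpressing human LULL1; score merges per-feature 667 nm fluorescence with signal-to-noise.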 The note with it: hLULL1 lysate binding, 635 nm fluorescence, higher = more signal.
Chain of Torsin-1A-interacting protein 2 (Homo sapiens) (Q8NFQ8 whole entry, looked up): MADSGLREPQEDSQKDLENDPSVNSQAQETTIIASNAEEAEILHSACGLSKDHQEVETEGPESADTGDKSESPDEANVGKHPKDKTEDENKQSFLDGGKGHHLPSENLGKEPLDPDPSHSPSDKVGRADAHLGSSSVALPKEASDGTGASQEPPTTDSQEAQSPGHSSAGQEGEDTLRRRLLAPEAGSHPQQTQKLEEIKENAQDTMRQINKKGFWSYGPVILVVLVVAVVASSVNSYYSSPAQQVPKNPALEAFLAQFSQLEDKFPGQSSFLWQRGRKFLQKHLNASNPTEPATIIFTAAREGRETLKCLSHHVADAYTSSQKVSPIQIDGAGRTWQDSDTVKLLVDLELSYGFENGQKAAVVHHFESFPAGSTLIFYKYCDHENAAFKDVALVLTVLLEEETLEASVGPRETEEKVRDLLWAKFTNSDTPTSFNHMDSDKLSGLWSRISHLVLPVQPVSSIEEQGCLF
Test [6] is described as follows: E. coli growth modulation, two-sided OD650, primary screen, E. coli filamentation project, strain DRC41, 24 h (AID 1093).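 Also: MC1000 strain lacking acrAB efflux and sulA so SOS filamentation is blocked; test concentration not given here.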 The note with it: OD650, 24 h, higher = more signal, called active from +8 up or from −8 down.
Test [7] can be described thus: small-molecule microarray binders of probe aLefty2, primary screen, biochemical, biotinylated probe, 635/667 nm fluorescence (AID 1094).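 Also: score merges spot fluorescence near 667 nm with spot signal-to-noise ratio.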 The note with it: higher = more signal.
Test [8] has as its system Noggin (protein binding on small-molecule microarray). Kind of test: Noggin binders on small-molecule microarray, primary screen, biochemical, 635/667 nm fluorescence (AID 1095).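 Also: score merges 667 nm feature fluorescence with signal to noise over triplicate slides.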 Particulars: 635 nm fluorescence, higher = more signal.
The target in test [9] is Neurogenic locus notch homolog protein 3 (Homo sapiens) (UniProt Q9UM47). Kind of test: NOTCH3 binders on small-molecule microarray, primary screen, biochemical, 635/667 nm fluorescence (AID 1096). The note with it: NOTCH3 binding, 635 nm fluorescence, higher = more signal.
Chain of Neurogenic locus notch homolog protein 3 (Homo sapiens) (Q9UM47 whole entry, looked up): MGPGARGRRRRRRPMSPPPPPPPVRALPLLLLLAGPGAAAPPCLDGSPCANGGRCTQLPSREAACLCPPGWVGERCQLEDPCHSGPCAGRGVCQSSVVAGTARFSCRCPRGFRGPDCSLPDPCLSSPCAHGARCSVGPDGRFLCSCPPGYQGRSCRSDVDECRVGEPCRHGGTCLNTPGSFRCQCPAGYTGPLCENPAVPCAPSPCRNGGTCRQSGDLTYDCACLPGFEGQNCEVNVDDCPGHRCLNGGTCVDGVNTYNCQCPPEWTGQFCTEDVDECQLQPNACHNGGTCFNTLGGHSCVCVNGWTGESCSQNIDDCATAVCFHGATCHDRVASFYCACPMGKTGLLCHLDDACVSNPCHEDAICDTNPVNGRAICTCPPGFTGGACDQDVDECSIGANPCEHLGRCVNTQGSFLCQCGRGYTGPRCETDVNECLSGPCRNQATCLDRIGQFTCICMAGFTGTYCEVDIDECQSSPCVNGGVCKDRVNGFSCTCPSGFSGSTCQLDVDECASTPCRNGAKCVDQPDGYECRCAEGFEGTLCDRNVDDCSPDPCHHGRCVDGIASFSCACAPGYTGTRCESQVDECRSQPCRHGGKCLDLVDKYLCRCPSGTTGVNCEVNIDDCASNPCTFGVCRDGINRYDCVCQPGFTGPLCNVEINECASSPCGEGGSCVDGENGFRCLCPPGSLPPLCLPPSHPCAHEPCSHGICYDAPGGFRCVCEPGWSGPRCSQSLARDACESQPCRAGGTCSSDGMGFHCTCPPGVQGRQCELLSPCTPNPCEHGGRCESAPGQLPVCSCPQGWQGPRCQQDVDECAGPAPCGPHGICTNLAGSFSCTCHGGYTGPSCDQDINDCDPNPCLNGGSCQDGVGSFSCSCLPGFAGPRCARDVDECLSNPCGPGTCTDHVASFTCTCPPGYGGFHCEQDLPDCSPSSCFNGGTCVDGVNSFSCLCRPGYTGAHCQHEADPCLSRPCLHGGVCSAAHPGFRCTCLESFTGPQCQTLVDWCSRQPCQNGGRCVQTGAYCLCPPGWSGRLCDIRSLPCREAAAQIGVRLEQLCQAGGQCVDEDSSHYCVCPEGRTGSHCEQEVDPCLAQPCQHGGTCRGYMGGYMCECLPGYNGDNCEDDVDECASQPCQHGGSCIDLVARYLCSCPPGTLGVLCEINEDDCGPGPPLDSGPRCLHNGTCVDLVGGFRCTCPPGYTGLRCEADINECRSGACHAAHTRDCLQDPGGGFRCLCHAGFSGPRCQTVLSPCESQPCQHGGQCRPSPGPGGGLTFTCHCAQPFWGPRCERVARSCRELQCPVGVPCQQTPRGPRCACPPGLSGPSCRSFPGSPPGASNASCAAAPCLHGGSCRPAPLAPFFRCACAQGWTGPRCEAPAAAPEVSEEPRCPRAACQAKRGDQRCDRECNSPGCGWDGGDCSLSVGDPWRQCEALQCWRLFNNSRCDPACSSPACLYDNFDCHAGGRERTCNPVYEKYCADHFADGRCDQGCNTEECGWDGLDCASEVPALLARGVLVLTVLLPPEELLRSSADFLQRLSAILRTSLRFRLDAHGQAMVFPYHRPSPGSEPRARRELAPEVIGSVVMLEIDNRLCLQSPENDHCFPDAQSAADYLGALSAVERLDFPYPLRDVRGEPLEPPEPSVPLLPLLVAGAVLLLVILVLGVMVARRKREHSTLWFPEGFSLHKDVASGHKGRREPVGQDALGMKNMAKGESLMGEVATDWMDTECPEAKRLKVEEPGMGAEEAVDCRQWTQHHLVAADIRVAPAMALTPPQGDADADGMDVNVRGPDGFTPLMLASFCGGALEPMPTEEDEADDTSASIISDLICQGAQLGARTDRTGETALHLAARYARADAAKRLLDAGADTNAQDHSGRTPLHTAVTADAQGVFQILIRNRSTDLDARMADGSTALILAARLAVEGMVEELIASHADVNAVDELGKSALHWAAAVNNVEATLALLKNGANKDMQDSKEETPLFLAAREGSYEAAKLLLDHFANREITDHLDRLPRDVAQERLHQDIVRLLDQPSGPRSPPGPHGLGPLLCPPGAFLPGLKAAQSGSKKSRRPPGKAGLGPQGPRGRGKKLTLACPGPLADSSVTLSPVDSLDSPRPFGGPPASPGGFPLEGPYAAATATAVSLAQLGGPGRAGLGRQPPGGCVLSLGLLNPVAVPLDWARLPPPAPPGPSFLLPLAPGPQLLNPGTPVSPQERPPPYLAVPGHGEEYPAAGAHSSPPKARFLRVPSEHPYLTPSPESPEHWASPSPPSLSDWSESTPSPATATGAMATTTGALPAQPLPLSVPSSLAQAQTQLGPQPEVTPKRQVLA
The nature of test [10]: small-molecule microarray binders of probe aEGFR, primary screen, biochemical, biotinylated probe, 635/667 nm fluorescence (AID 1097).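 Also: probe is a biotinylated anti-EGFR antibody binding compounds printed on slides; score combines fluorescence near 667 nm and signal to noise of each spot.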 The note with it: higher = more signal.
Test [11] deals with Plasmodium falciparum Sir2 (PF13_0152, Sir2A). Kind of test: pfSir2 binders on small-molecule microarrays, primary screen, biochemical, small-molecule microarray, 635 nm fluorescence (AID 1098).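 Also: score merges spot fluorescence intensity with its signal-to-noise ratio.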 Particulars: small-molecule microarray binding, fluorescence 635 nm; higher = more signal.
Test [12] is described as follows: small-molecule microarray binders of probe aDKK1, primary screen, biochemical, biotinylated probe, 635/667 nm fluorescence (AID 1099).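 Also: score merges 667nm spot fluorescence with signal to noise across triplicate slides; reference of the scale not given here.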 The note with it: higher = more signal.
A short description of test [13]: small-molecule microarray binders of probe aCHRDL2, primary screen, biochemical, biotinylated probe, 635/667 nm fluorescence (AID 1100). Particulars: higher = more signal.
Test [14] in a line: splicing luciferase reporter signal modulators, primary screen, spliceosome inhibition project, cell-based, HEK293, splice +/- reporter (AID 1101).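 Also: HEK293 cells carrying a splicing-competent luciferase reporter gene; test concentration not given here.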 The note with it: luminescence, 24 h, higher = more signal, called active from +8 up or from −8 down.
In test [15] the target is Fibroblast growth factor 10 (Homo sapiens) (UniProt O15520). Nature of the test: FGF10 binders on small-molecule microarrays, primary screen, biochemical, small-molecule microarray, 635 nm fluorescence (AID 1102). The note with it: FGF10 binding, fluorescence 635 nm, higher = more signal.
Chain of Fibroblast growth factor 10 (Homo sapiens) (O15520 whole entry, looked up): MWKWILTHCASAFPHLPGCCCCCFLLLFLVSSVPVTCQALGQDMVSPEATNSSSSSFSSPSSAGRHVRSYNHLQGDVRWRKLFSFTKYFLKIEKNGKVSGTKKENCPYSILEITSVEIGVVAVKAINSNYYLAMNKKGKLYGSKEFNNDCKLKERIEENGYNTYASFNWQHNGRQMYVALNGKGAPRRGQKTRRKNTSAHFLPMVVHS
Test [16] has as its system glycogen synthase kinase-3 (GSK3A per assay name; protocol says GSK3B). Nature of the test: GSK3 binders on small-molecule microarrays, primary screen, biochemical, small-molecule microarray, 635 nm fluorescence, GSK3A (AID 1103). Also: the record names both GSK3A and GSK3B. The note with it: small-molecule microarray binding, fluorescence 635 nm; higher = more signal.
Test [17] concerns the target Epidermal growth factor receptor (Homo sapiens) (UniProt P00533). Nature of the test: EGFR binders on small-molecule microarrays, primary screen, biochemical, small-molecule microarray, 635 nm fluorescence (AID 1104).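 Also: score merges 667 nm emission intensity with spot signal to noise over triplicate slides.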 The note with it: EGFR binding, higher = more signal.
Test [18] concerns the target Follistatin-related protein 3 (Homo sapiens) (UniProt O95633). Nature of the test: FSTL3 binders on small-molecule microarrays, primary screen, biochemical, small-molecule microarray, 635 nm fluorescence (AID 1105).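 Also: score merges emission near 667 nm and signal to noise per printed spot across three slides.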 Particulars: FSTL3 binding, higher = more signal.
The target in test [19] is Dickkopf-related protein 1 (Homo sapiens) (UniProt O94907). Nature of the test: DKK1 binders on small-molecule microarrays, primary screen, biochemical, small-molecule microarray, 635 nm fluorescence scan (AID 1106).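 Also: score merges emission near 667 nm with signal to noise over three replicate slides.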 Particulars: DKK1 binding, higher = more signal.
Chain of Dickkopf-related protein 1 (Homo sapiens) (O94907 whole entry, looked up): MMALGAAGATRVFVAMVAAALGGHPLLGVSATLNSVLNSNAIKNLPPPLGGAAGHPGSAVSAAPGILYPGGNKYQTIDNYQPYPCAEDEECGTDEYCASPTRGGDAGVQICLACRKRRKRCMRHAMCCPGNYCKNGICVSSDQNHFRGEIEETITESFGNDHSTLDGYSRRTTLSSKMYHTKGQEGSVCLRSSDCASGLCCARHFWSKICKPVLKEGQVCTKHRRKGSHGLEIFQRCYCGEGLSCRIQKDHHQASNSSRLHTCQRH
The subject of test [20] is Inhibin beta A chain (activin A). Kind of test: INHBA (activin A) binders on microarrays, primary screen, biochemical, small-molecule microarray, 635 nm fluorescence scan (AID 1107).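 Also: mouse activin A protein probed at 4.33 µg/mL on printed slides; score merges bound-protein fluorescence near 667 nm with spot signal-to-noise.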 Particulars: small-molecule microarray binding, higher = more signal.

Calls of active or inactive are those of the source.

Chain of Follistatin-related protein 3 (Homo sapiens) (O95633 whole entry, looked up): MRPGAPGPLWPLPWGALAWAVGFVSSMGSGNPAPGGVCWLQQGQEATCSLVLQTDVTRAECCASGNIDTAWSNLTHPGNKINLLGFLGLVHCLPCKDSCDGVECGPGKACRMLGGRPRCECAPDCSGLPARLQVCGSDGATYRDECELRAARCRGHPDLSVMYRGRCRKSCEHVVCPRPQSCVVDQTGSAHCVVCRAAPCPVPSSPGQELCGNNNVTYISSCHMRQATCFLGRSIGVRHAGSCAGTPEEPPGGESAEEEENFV
Chain of Epidermal growth factor receptor (Homo sapiens) (P00533 whole entry, looked up): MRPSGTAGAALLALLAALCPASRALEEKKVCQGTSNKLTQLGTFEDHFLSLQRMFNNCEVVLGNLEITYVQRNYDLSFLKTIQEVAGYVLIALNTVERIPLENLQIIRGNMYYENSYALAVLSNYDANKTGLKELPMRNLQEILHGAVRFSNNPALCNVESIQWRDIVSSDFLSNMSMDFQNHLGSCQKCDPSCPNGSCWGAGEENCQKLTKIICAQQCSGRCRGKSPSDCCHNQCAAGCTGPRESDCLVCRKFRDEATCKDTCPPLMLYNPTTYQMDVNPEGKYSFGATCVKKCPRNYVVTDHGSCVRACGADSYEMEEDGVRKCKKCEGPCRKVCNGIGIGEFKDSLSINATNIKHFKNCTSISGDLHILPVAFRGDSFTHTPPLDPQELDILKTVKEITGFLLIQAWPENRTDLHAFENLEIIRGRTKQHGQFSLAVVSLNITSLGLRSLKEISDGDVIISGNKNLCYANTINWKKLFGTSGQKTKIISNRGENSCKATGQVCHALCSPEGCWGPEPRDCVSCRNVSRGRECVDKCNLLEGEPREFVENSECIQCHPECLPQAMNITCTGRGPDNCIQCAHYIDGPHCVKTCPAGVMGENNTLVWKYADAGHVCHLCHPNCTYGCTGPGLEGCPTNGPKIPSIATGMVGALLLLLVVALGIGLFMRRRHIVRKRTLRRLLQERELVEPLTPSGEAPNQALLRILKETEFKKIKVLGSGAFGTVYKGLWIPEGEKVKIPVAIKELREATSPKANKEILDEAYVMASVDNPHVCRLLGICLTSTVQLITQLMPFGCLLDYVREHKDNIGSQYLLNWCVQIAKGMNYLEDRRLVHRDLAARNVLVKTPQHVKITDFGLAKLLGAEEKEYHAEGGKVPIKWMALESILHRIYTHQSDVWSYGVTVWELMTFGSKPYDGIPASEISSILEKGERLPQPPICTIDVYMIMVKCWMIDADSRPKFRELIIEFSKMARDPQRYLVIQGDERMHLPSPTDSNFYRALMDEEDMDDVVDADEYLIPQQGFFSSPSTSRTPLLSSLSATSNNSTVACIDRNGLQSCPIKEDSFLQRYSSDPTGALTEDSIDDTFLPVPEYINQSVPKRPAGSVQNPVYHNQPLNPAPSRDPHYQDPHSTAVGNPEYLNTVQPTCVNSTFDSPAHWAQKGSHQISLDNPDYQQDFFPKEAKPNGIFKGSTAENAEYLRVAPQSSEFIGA

Take `C/C(=N\O)C(=O)NCCCCCNC(=O)OCc1ccccc1`: the composite z-score in [1] is -0.214; in [5] it was 0.63; in [7], -0.0741; in test [8] it was 0.65; in test [9], 0.996; in [10] it was 0.0221. In addition, the composite z-score in test [11] was 0.807; in test [12], -0.186; in [13] it was -0.472; in [15], 0.554; in test [16] it was 0.777; in test [17], 0.479. Besides, the results for the composite z-score in [18], in [19] and in test [20] were 1.03, 0.497 and 0.102, respectively. Also, the z-score is -0.286 (inactive) in test [2]; -0.966 (inactive) in [3]; -1.27 (inactive) in [4]; 2.03 (inactive) in test [6]; -0.508 (inactive) in [14].

`O=C1C[C@@](C(=O)NCCN2CCOCC2)(c2ccc([N+](=O)[O-])cc2)[C@@H](c2ccc(CO)cc2)N1C1CCCCC1`: the composite z-score turned out to be 1.55 in test [1]; 3.07 in test [5]; 0.138 in [7]; 0.515 in test [8]; 1.12 in [9]; 0.23 in test [10]. The composite z-score in test [11] stood at 1.2; in test [12], 0.653; in test [13], 1.02; in test [15], 0.798; in [16], 1.02; in test [17], 0.789. The composite z-score in test [18] is 0.662; in test [19] it was -0.0544; in [20], 0.64. Besides, the z-score is 0.406 (inactive) in test [2]; -0.824 (inactive) in test [3]; -0.468 (inactive) in test [4]; 1.48 (inactive) in [6]; 0.281 (inactive) in [14].

`C[C@]1(C(=O)NCc2ccccc2)c2ccccc2C(=O)N(Cc2cc(C(F)(F)F)cc(C(F)(F)F)c2)[C@H]1c1ccc(CO)cc1`: the composite z-score was determined as 1.58 in test [1]; 1.51 in test [5]; 0.339 in test [7]; 0.583 in test [8]; 0.655 in [9]; 0.18 in test [10]. Moreover, the composite z-score in [11] worked out at 0.643; in test [12] it was 0.698; in test [13] it was 0.778; in test [15], 0.894; in test [16], 1.18; in [17], 0.123. Moreover, the composite z-score in test [18] is 0.439; in [19], 0.419; in test [20] it was 0.856. Moreover, the z-score is -2 (inactive) in [2]; -3.22 (inactive) in [3]; -2.11 (inactive) in test [4]; 2.13 (inactive) in [6]; -1.73 (inactive) in [14].

`COC(=O)C(CC#Cc1ccc2c(c1)[C@]1(C(=O)N2)[C@H](C(=O)N2CCCCCCC2)[C@H]2C(=O)O[C@H](c3ccccc3)[C@H](c3ccccc3)N2[C@@H]1c1ccc(O)cc1)C(=O)OC`: the composite z-score is -1.19 in test [1]; -0.573 in test [5]; -0.294 in test [7]; -0.805 in test [8]; -0.909 in [9]; -0.221 in [10]. In addition, the composite z-score in test [11] is 0.465; in test [12] it was -0.2; in test [13], 0.269; in [15], -1.05; in test [16], -1.63; in test [17] it was -0.887. Moreover, the composite z-score in [18] is -0.635; in test [19], -0.785; in test [20], 0.16. Also, the z-score was -0.428 (inactive) in test [2]; 0.0597 (inactive) in test [3]; 0.702 (inactive) in test [4]; 0.904 (inactive) in test [6]; -0.751 (inactive) in [14].

As for `CCCC[C@H]1OB(O)C[C@H]2C1=C(COC)C[C@H]1C(=O)N(Cc3ccccc3)C(=O)[C@H]12`, the composite z-score was -0.0448 in test [1]; 0.58 in test [5]; -0.113 in test [7]; 0.321 in test [8]; 0.75 in test [9]; -0.0958 in [10]. Besides, the composite z-score in test [11] is -0.0105; in [12], 0.0752; in [13] it was -0.0346; in test [15], 0.78; in test [16], 0.261; in test [17], 0.013. The composite z-score in [18] was determined as 1.1; in test [19] it was 0.0988; in [20] it was 0.223. The z-score in test [2] is -0.776 (inactive); in test [3], -1.69 (inactive); in [4] it was -1.69 (inactive); in test [6] it was 2.71 (inactive); in [14], -1.27 (inactive).

With `C#CCCCON=C1C[C@@H](O)[C@@H](O)[C@@H]2[C@@H]3C(=O)N(Cc4ccc5c(c4)OCO5)C(=O)[C@@H]3CC[C@@H]12`, the composite z-score in [1] is 0.652; in test [5], 0.852; in test [7] it was -0.0367; in [8], -0.0201; in [9], 0.0568; in test [10] it was -0.0389. Further, the composite z-score in test [11] is 0.211; in [12] it was -0.136; in test [13] it was 0.0822; in [15] it was 0.42; in test [16], 0.257; in test [17], 0.336. The composite z-score in test [18] worked out at 0.862; in [19], 0.278; in test [20], 0.308. Also, the z-score is 0.755 (inactive) in [2]; 0.783 (inactive) in [3]; 0.271 (inactive) in test [4]; 0.105 (inactive) in [6]; -0.117 (inactive) in test [14].

Regarding `CCCNC(=O)[C@@]1(Sc2ccc(C)cc2)CC(=O)N(Cc2ccccc2Cl)[C@@H]1c1ccc(CO)cc1`, the composite z-score was 1.33 in test [1]; 1.64 in [5]; 0.0493 in test [7]; 1.06 in test [8]; 1.11 in test [9]; -0.0082 in test [10]. Moreover, the composite z-score in test [11] came to 0.237; in test [12], 0.866; in test [13] it was 0.956; in test [15], 0.719; in [16] it was 1.28; in test [17], 0.566. In addition, the composite z-score in test [18] was 1.06; in test [19], 1.22; in test [20] it was 1.42. Further, the z-score in test [2] is -1.08 (inactive); in [3], -3.1 (inactive); in test [4], -2.53 (inactive); in test [6], 0.298 (inactive); in test [14], -2.31 (inactive).
